Assay outcomes as filed in PubChem BioAssay.
CtBP-E1A blk: CtBP/E1A binding inhibition; hit rate 0.49% among 340,000; AlphaScreen GST-E1A/His-CtBP binding, 1536-well; active compounds read low; activity change, % (concentration not given with the values); in the data active = activity change below about -65%; inconclusive = mostly about -30% to -63%
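Protein mix (5X: 125 nM each GST-E1A, His-CtBP) was incubated with pinned compound 2 h at 37 deg C in dark, in 50 mM Tris pH 8.0 buffer with 300 mM NaCl. Glutathione donor and nickel acceptor beads followed; AlphaScreen signal read after 1 h.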
VP16 counter: inhibits Gal4-VP16 luciferase reporter, ROR gamma counter-screen; hit rate 3.5% among 310,000; Drosophila S2 Gal4-VP16 UAS-luciferase, luminescence, 20 h; AID 2546; Potency, µM (doses to about 53.6 µM), hits mostly inhibitors;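 note: Gal4-VP16 expression switched on by copper sulfate through the metallothionein promoter; nearly all actives have a fitted effect of over 50% in size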
Six1-Eya2 blk: Six1/Eya2 interaction inhibition | Q15475+O00167 | AlphaScreen GST-Six1/His-Eya2 binding, biochemical; active compounds read low | activity change, % (no concentration beside the values) | hit rate 0.56% among 360,000; in the data active = activity change below about -65%; inconclusive = mostly about -30% to -63%
Target sequence (O00167 whole entry, looked up): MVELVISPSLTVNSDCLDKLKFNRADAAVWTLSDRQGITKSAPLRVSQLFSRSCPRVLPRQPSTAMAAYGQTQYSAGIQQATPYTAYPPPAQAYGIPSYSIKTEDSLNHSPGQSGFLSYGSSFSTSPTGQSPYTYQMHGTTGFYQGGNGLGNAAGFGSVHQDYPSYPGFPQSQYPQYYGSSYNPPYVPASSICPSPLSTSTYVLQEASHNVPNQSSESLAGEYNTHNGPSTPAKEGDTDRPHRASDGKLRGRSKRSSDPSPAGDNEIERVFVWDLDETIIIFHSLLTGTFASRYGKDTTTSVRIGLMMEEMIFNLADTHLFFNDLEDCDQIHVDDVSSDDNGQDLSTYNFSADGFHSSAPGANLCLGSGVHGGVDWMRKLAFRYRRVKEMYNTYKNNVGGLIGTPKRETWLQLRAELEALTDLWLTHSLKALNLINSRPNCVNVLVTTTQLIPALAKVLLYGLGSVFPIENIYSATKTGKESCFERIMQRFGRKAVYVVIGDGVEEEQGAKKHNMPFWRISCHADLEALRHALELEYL
Target sequence (Q15475 whole entry, looked up): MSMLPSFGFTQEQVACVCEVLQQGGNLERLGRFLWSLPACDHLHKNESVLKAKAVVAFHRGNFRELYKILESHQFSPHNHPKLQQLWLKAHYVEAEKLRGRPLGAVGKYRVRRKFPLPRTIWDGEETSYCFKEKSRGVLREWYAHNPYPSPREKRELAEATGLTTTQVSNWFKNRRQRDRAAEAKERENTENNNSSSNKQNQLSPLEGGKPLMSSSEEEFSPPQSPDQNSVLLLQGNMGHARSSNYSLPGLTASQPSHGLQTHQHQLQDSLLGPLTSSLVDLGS
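Homogeneous AlphaScreen proximity assay pairing GST-Six1 with His-tagged Eya2 (added as 5X mix: 250 nM and 500 nM) in 50 mM Tris pH 8.0, 300 mM NaCl, 1 mM TCEP. Glutathione donor and nickel acceptor beads; 1 h, 37 °C, dark.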
RORg inh: ROR gamma (mouse) transcription inhibition; P51450; Drosophila S2 Gal4-RORgamma UAS-luciferase reporter, 20 h; Potency, µM (doses to about 53.6 µM), hits mostly inhibitors; hit rate 5.4% among 310,000; AID 2551; note: nearly all actives have a fitted effect of over 60% in size
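Drosophila S2 cells stably expressing Gal4-DBD/mouse RORγ fusion under metallothionein promoter plus UAS-luciferase; compound 1 h, then 700 uM CuSO4 induction for 20 h at ambient temperature; inhibition read as reduced luminescence.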
p53 reactivation: restores transcriptional activity of mutant p53. AID 504706. Potency, µM (series often up to 92.2 µM), actives largely listed as activators. hit rate 0.063% among 320,000. H1299 p53-A138V BP100-luciferase reporter, luminescence, 24 h; note: nearly all actives have a fitted effect of over 45% in size
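p53-null H1299 cells stably carrying temperature-sensitive p53-A138V and a BP100-luciferase reporter were pinned with compounds (4-point, 1:5 series) and held 24 hrs at 37 deg C. Luminescence was read 10 min after detection reagent.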
Each line names hits and unclear results; the compound was inactive in the other large screens. Compounds with a hit are over-represented: about 5.4% of the library has one in this group of screens. Unless noted, calls come from the whole dose curve; as a rule, active = well fitted curve in the direction sought with a large enough effect; inconclusive = small, poorly fitted or top-dose-only effect, or another doubt; inactive = no such curve, though single readings can be large; an effect the other way counts as inactive or inconclusive.

COc1ccc(-c2csc(NC(=O)C3=COCCO3)n2)c(OC)c1	none (no result: VP16 counter, RORg inh)
O=C(CSc1nc(CCC2CCCC2)nc2ccccc12)NCc1ccc2c(c1)OCO2	VP16 counter inconclusive, RORg inh 16µM
CC(=O)Nc1cc(OC(C)=O)c2nonc2c1OC(C)=O	CtBP-E1A blk inconclusive, VP16 counter inconclusive, RORg inh 11µM
O=C(CSc1cccc2cccnc12)N/N=C/c1ccc(F)cc1	CtBP-E1A blk inconclusive, Six1-Eya2 blk -67
O=C(c1cc(C(F)(F)F)cc(C(F)(F)F)c1)N1CCC[C@@]2(CCN(c3ccccc3)C2)C1	none (no result: CtBP-E1A blk, Six1-Eya2 blk, p53 reactivation)
Cc1cccc(Nc2nnc(SC/C(O)=C(\C#N)c3nc4ccccc4[nH]3)s2)c1	VP16 counter 11.2µM, RORg inh 7.08µM
Cc1ccc(C(=O)OCC(=O)Nc2ccc(C)c(S(=O)(=O)N3CCCCC3)c2)c(O)c1	none (no result: VP16 counter, RORg inh, p53 reactivation)
Cc1ccc(Cl)cc1N1C(=O)CC(Sc2ncccn2)C1=O (stereo unspecified)	VP16 counter inconclusive, RORg inh 20µM (no result: CtBP-E1A blk)
CCC1(C)Cc2nc3[nH]c(=S)n(-c4ccccc4)c(=O)c3cc2CO1 (stereo unspecified)	VP16 counter inconclusive, RORg inh 2.8µM
CCC(CC)c1nnc(NC(=O)c2ccc([N+](=O)[O-])cc2)s1	VP16 counter inconclusive
O=[N+]([O-])c1cc(CN2CCN(c3cccc(C(F)(F)F)c3)CC2)c2cccnc2c1O	CtBP-E1A blk -90, VP16 counter inconclusive, Six1-Eya2 blk -70, RORg inh 0.11µM, p53 reactivation inconclusive
CCc1nnc(NC(=O)c2cccc(S(=O)(=O)N3CCN(c4ccccc4)CC3)c2)s1	VP16 counter inconclusive, RORg inh 13µM
O=C(/C=C/c1ccco1)NC(=S)Nc1cccc(-c2nc3ccccc3o2)c1	VP16 counter 13µM, RORg inh 2.2µM
NC(=S)NNc1cccc2cccnc12	CtBP-E1A blk -92, Six1-Eya2 blk -92
COc1cccc(/C=N\NC(=O)C2C(=O)NCC2c2ccccc2)c1O (stereo unspecified)	CtBP-E1A blk -90, VP16 counter inconclusive, Six1-Eya2 blk -86, RORg inh 8.9µM
O=S(=O)(Nc1ccc(O)c(Sc2nc3ccccc3s2)c1)c1ccc(F)cc1	VP16 counter inconclusive
CN(C)c1ccc(N=Nc2ccc(S(N)(=O)=O)cc2)cc1	p53 reactivation inconclusive
Cc1cc2ccccc2n1CCNC(=O)c1cccs1	VP16 counter 14µM, Six1-Eya2 blk inconclusive, RORg inh 13µM
CCNC(=O)CSc1nnc(CN2CCCCCC2=O)n1-c1ccccn1	none
O=C1C=CC(=O)C(C2=C3C(=O)N(CCc4ccccc4)CC(=O)N3CCC2)=C1	VP16 counter 7.9µM, Six1-Eya2 blk inconclusive, RORg inh inconclusive
O=C(NNc1ncnc2ccccc12)c1cccc(Cl)c1	RORg inh 7.1µM
CC(C)NC(=S)NC(=O)c1ccc(-c2ccccc2)cc1	VP16 counter 3.2µM, RORg inh 2.5µM, p53 reactivation inconclusive
CC(C)NC(=O)C1(C)CN(S(C)(=O)=O)CC(=O)N1Cc1cccc(C(F)(F)F)c1 (stereo unspecified)	none (no result: VP16 counter, RORg inh, p53 reactivation)
O=C1C(=O)N(C2CCCC2)C(=O)N1Cc1c(F)cccc1Cl	none (no result: CtBP-E1A blk)
FC(F)Oc1ccc(NC(=S)NC23CC4CC(CC(C4)C2)C3)cc1	VP16 counter 7.1µM, RORg inh 0.79µM, p53 reactivation inconclusive
Oc1oc(-c2ccccc2)nc1C=Nc1ccccc1	VP16 counter inconclusive
Cc1ccsc1C(=O)Nc1nccs1	VP16 counter inconclusive, RORg inh 11.2µM
COCCn1c(N)c(C#N)c2nc3ccccc3nc21	none
CCOc1ccc(/C=C2/SC(=S)N(CCC(=O)Nc3ccc(C(=O)O)cc3)C2=O)cc1	RORg inh inconclusive
c1ccc(Oc2nc(-c3ccccn3)nc3ccccc23)cc1	CtBP-E1A blk -94, VP16 counter 3.2µM, Six1-Eya2 blk -79, RORg inh 0.63µM
CC(NC(=O)C(=O)NN=C1CCCCCCCCCCC1)c1ccccc1 (stereo unspecified)	none
Cc1nn(C(C)C(=O)NCCCN2CCCC2)c(=O)c2nn(-c3ccccc3)c(C)c12 (stereo unspecified)	none
N#C/C(=C\c1ccc(N2CCOCC2)o1)c1nc2ccccc2[nH]1	CtBP-E1A blk inconclusive, RORg inh 15.8µM
COc1ccc(C2C=C3CNS(=O)(=O)C3CC2OC(=O)c2cccc(C)c2)cc1 (stereo unspecified)	none (no result: CtBP-E1A blk, Six1-Eya2 blk, p53 reactivation)
O=C(COc1ccccc1Cl)N1CCN(c2ccc([N+](=O)[O-])c(N3CCOCC3)c2)CC1	RORg inh inconclusive
CCc1ccc(/C=N/n2c(C3CCCCC3)n[nH]c2=S)cc1	VP16 counter 8.91µM, RORg inh 3.55µM (no result: CtBP-E1A blk)
O=C1c2ccccc2C(=O)c2c(O)ccc(O)c21	none (no result: CtBP-E1A blk, Six1-Eya2 blk, p53 reactivation)
CO[C@@H]1COC(=O)C/C=C\[C@@H](C)[C@H](OC)COC(=O)C/C=C\[C@H]1C	none (no result: CtBP-E1A blk, Six1-Eya2 blk, p53 reactivation)
O=C(NC1CCCCC1)C1COc2ccccc2O1 (stereo unspecified)	none (no result: VP16 counter, RORg inh)
COc1ccc(CNC(=S)Nc2ccc(OC)cc2)cc1	VP16 counter inconclusive, RORg inh 10µM
COc1ccc(OCc2nn[nH]n2)cc1	none (no result: CtBP-E1A blk, p53 reactivation)
OCC1OC(c2ccccc2)C=CC1Oc1cc(Cl)cc(Cl)c1 (stereo unspecified)	none (no result: CtBP-E1A blk, Six1-Eya2 blk, p53 reactivation)
Cc1onc(-c2c(F)cccc2Cl)c1C(=O)Nc1nc2ccccc2[nH]1	VP16 counter inconclusive, RORg inh 2.8µM
C=C1C(=O)OC2CC1C(OC(C)=O)CC(C)=CCCC(C)=CCC[C@@]2(C)O (stereo partly specified)	VP16 counter inconclusive, RORg inh 5.6µM (no result: CtBP-E1A blk, Six1-Eya2 blk, p53 reactivation)
FC(F)(F)c1ccc(/C=N/n2c(C3CCCCC3)n[nH]c2=S)cc1	VP16 counter 10µM (no result: CtBP-E1A blk)
CC[C@H]1C(O)C[C@H]2CCN3C(=O)CCC[C@H]1[C@H]23 (stereo partly specified)	none
Cc1cc(NC(=O)c2c(Br)cnn2C)no1	none (no result: VP16 counter, RORg inh, p53 reactivation)
Cc1ccc(C(=O)N/C(=C/c2ccccc2)C(=O)NCC2CCCO2)cc1 (stereo unspecified)	none
CCOc1ccc(C2=CS/C(=C(\C#N)c3nnc4n3CCCCC4)N2CC)cc1	none
Cc1cc(SC(C)C(=O)NCC(=O)Nc2ccc(F)c(F)c2F)nc2ccccc12 (stereo unspecified)	VP16 counter inconclusive, RORg inh 10µM
COCCN1C[C@@H](CO)O[C@@H](n2cnc3c(NCCN(C)C)ncnc32)C1	none (no result: VP16 counter, RORg inh, p53 reactivation)
CC(C)CNC(=S)NNC(=O)c1csc2c1CCCC2	VP16 counter inconclusive, RORg inh 7.08µM
O=C(CCN1CCOCC1)N/N=C/c1cc(Br)cc(Br)c1O	CtBP-E1A blk -73, VP16 counter 5µM, Six1-Eya2 blk -83, RORg inh 1.4µM
CCCN(C(=O)/C=C/c1nc2ccccc2s1)C1CCS(=O)(=O)C1 (stereo unspecified)	none (no result: VP16 counter, RORg inh)
CC(C)Oc1ccc(/C=N/NC(N)=S)cc1	VP16 counter 2.82µM, RORg inh 5.01µM, p53 reactivation inconclusive
